An excerpt weighted towards active compounds, which were near 4.9% of everything screened.
PP1 inh = blocks human PP1-alpha phosphatase, a PP5 counter-screen; P62136; purified PP1alpha, OMFP fluorescence; inhibition, % at 6.7 µM; 0.9% of 320,000 active;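 active = inhibition above the mean inhibition of all tested compounds plus 3 SD, computed separately for each screening campaign, cut at about 15% in these data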
Beta cell apopt = blocks beta cell apoptosis. protection from apoptosis, % (no concentration beside the values). 0.8% of 300,000 active. INS-1E cytokine-induced death, ATP luminescence, 48 h; percent of positive-control rescue, neutral wells zero;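 active = Every replicate reaches about 75%, or at least half do and their mean reaches it too, limit read from the data; inconclusive = At least half of replicates reach the limit but their mean does not; inactive = Under half of replicates reach the limit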;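 note: 0% = cytokine-treated negative control wells and 100% = positive control rescue; higher means more ATP so stronger rescue from cytokine killing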
CSC inhib = blocks cancer stem cells; cancer stem cell-like cells viability, luminescence; inhibition, % at 7.5 µM; 1.1% of 300,000 active; AID 2717; in the data active = inhibition above about 75%; inconclusive = no clear call, values can overlap the other calls; tested in HMLE shEcad cells
PP5 primary = blocks human protein phosphatase 5 activity; purified PP5c, OMFP substrate fluorescence; inhibition, % at 6.7 µM; 0.18% of 320,000 active; AID 1987;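 active = inhibition above the campaign's mean inhibition across all tested compounds plus 3 SD, cut at about 9.5% in these data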;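 note: 0% = DMSO only and 100% = 100 µM cantharidin control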
Calb FLC = affects C. albicans growth with fluconazole; C. albicans CaCi-2 (fluconazole-resistant clinical isolate) + fluconazole, Alamar Blue growth, 48 h; growth inhibition, % (no concentration beside the values); 0.57% of 300,000 active;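 active = growth inhibition above about 58% in most replicates, limit read from the data, passing the limit was not always enough; inconclusive = exactly half the replicates above a set limit; inactive = most replicates below a set limit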;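 note: all wells also contain fluconazole at 8 µg/ml as a sub-toxic cotreatment; 0% = median of DMSO wells and 100% = median of geldanamycin control wells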
Mdm2-MdmX inh = inhibitors of human Mdm2/MdmX interaction; 3% of 330,000 active; SaOS-2 split-luciferase Mdm2/MdmX complementation, luminescence; inhibition, % at 8 µM; AID 485346;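 active = inhibition of at least 50% at 8 µM in the primary screen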
* hit, by the source's call; ? = inconclusive; nt = no result shown.

SMILES	PP1 inh	Beta cell apopt	CSC inhib	PP5 primary	Calb FLC	Mdm2-MdmX inh
COc1ccc(CNc2cccc3[nH]c(C(F)(F)F)nc23)cc1	-1	nt	14	-1	28	20
COc1ccc(OC)c(NC(=O)CSc2nc3n[nH]c(C)c3c(=N)n2-c2cccc(Cl)c2C)c1	2	4	21	7	46	49
COc1ccc(C(=O)Nc2cccnc2)cc1OC	-1	-1	-14	-1	-6	-4
O=C(N/N=C/c1ccc(OCc2ccc(F)cc2)cc1)c1ccccc1	-3	-4	4	-1	-33	22
Cc1nn(-c2ccccn2)c2c1C(c1c(F)cccc1Cl)C1=C(N2)c2ccccc2C1=O (configuration not stated)	17*	15	1	3	10	-5
N#C/C(=C/c1ccc(N2CCCCCC2)o1)c1ccc(Cl)cc1	-1	81*	66	0	6	15
O=C(N/N=C/c1ccccc1O)c1ccc2c(c1)OCO2	3	95*	30	2	14	13
Clc1ccc(C(c2ccccc2Cl)C(Cl)Cl)cc1 (configuration not stated)	0	nt	98*	-2	nt	35
CN(C)CCCNC(=O)C(=O)Nc1ccc2c(c1)N(S(=O)(=O)c1cccs1)CCC2	-4	11	nt	1	-4	5
O=Nc1c(O)n(Cc2cccc(C(F)(F)F)c2)c2ccccc12	11	-1	10	7	117*	36
Oc1ccc(N=Nc2ccc3ccccc3c2)cc1	5	2	111*	3	-11	-231
O=C(CC1S/C(=N/N=C/c2cccs2)NC1=O)Nc1ccc(Cl)cc1 (configuration not stated)	17*	-5	12	1	0	34
CN(C)C1=NC[C@H](Cc2ccccc2)N1CCCC1CCCCC1	-1	87*	27	0	nt	43
C=CCn1c(SCc2nc3sc4c(c3c(=O)[nH]2)CCCC4)nc2ccccc2c1=O	3	11	14	1	9	32
N=C1SCC(=O)N1c1ncc(Cc2cccc(Cl)c2)s1	nt	nt	nt	nt	13	nt
Cc1ccc(S(=O)(=O)CC(CN2CCOCC2)N2CCOCC2)cc1 (configuration not stated)	-4	-3	-7	1	-19	-30
CCOc1cc(/C=C\c2[nH]c(=O)[nH]c(=O)c2[N+](=O)[O-])ccc1OC(C)CC (configuration not stated)	6	-1	78*	0	21	27
Cc1ccc(CN2CCSc3ccc(C(=O)NCc4ccco4)cc32)cc1	6	-6	84*	6	-4	30
Cc1ccc(N=Nc2cc(C)ccc2O)c(C)c1	nt	1	3	nt	4	-6
O=C(Nc1nnc(-c2ccccc2Cl)o1)c1ccc(S(=O)(=O)N2CCCCCC2)cc1	11	nt	64	2	1	37
Cn1ncc(Cl)c1C(=O)NNC(=O)Nc1cccc2ccccc12	nt	-6	-5	nt	110*	17
COCC(C)NC(=O)NC1(C(F)(F)F)Oc2ccc(Cl)cc2O1 (configuration not stated)	0	1	80*	2	-26	3
CN(C)C(CNC(=O)c1ccc(NC(=O)CC#N)cc1)c1ccccc1 (configuration not stated)	2	-1	-4	0	3	1
O=C(CSc1nnc2ccccn12)Nc1cccc(S(=O)(=O)N2CCOCC2)c1	-4	-7	-5	3	2	17
CC(NC(=O)COC(=O)c1cc(NS(=O)(=O)c2ccc(Cl)c([N+](=O)[O-])c2)ccc1O)C1CC2CCC1C2 (configuration not stated)	4	-1	108*	4	?	14
SMILES	PP1 inh	Beta cell apopt	CSC inhib	PP5 primary	Calb FLC	Mdm2-MdmX inh
CS/C(=C/[N+](=O)[O-])Nc1cccc2c1C(C)CC2(C)C (configuration not stated)	-2	4	nt	0	5	-20
c1ccc(C2[C@H]3CN(Cc4cccnc4)[C@H](c4ccccc4)C34CC2(c2ccccc2)C4)cc1 (some centres not stated)	14	9	-3	0	-7	41
Oc1c(C(Nc2cccc(C(F)(F)F)c2)c2cccnc2)ccc2cccnc12 (configuration not stated)	12	5	33	2	96*	21
CCCCOc1ccc(C(=O)Nc2ccc3c(c2)OCO3)cc1	6	1	93*	4	-21	-42
CC(OC(=O)Cc1ccc(F)cc1)C(=O)NCc1ccc2c(c1)OCO2 (configuration not stated)	0	-5	5	0	6	16
OC(CCc1cccc(Cl)c1)c1cccs1 (configuration not stated)	-1	-1	-4	3	-6	-9
